Where “and” joins values, the source holds several entries; their conditions need not be identical. Equal entries are not always repeated. The campaign covered roughly 16,000 compounds. About 4,000 (25%) were called active. Inconclusive results (about 26%) are left out. Calls follow the shape of the dose curve; as a rule, active = well fitted curve in the direction sought with a large enough effect; inconclusive = small, poorly fitted or top-dose-only effect, or effect the other way; inactive = no such curve, though single readings can be large or run the other way. The list is a sample of the results.
molecular target: Cytochrome P450 2C9 (Homo sapiens) (UniProt P11712); assay: Cytochrome panel assay with activity outcomes; settings: recombinant CYP, pro-luciferin dealkylation, luminescence, p450-cyp2c9; series mostly up to 57.1 µM
% is scaled to controls: 0 for no effect and ±100 for the full control effect.

Chain of Cytochrome P450 2C9 (Homo sapiens) (P11712 whole entry, looked up): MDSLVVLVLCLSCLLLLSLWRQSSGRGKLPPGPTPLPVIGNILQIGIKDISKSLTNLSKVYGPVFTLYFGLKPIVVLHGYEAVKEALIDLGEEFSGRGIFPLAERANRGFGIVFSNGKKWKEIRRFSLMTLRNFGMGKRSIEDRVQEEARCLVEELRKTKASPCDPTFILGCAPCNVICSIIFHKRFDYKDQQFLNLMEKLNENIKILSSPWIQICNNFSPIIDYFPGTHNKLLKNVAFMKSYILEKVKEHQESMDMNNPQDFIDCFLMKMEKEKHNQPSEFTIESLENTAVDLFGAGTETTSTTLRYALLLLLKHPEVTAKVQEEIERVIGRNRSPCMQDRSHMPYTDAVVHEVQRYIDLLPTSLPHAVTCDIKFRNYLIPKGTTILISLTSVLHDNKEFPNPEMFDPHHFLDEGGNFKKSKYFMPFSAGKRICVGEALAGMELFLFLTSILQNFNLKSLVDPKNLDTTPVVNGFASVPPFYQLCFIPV

AC50, inactive:
Cc1cc(CNC(=O)[C@H]2C[C@@H]2[C@H](NP(=O)(c2ccccc2)c2ccccc2)c2ccccc2)nn1C, COC(=O)N1CCC2(CCN(Cc3ccccc3OC)CC2)CC1, COc1ccc(C/C(N)=N/OC(=O)Cc2ccccc2)cc1OC, CC(C)NC(=O)N1CCCC2(CCN(C(=O)c3ccco3)CC2)C1, Cc1ccc(C)c(N/C(N)=N/c2nc(C)cc(C)n2)c1, C[C@H](CCC(=O)NCC(=O)O)[C@H]1CC[C@H]2[C@H]3[C@@H](C[C@@H](O)[C@]12C)[C@]1(C)CC[C@H](O)C[C@@H]1C[C@@H]3O, CCC1(c2ccccc2)C(=O)NCNC1=O, CCCN(CCC)S(=O)(=O)c1ccc(C(=O)O)cc1, CCOc1ccc(C(F)(F)F)cc1NC(=O)c1ccc(OC)c([N+](=O)[O-])c1, CCCC(=O)Nc1nc(C(=O)OCC)cs1, COc1nc(C)nc(Cl)c1NC1=NCCN1, CC1CN(C(=O)COc2ncnc3ccccc23)CC(C)O1 (stereo not given), CO[C@H]1[C@@H](OC(N)=O)[C@H](O)[C@@H](Oc2ccc3c(O)c(NC(=O)c4ccc(O)c(CC=C(C)C)c4)c(=O)oc3c2C)OC1(C)C, CCOc1[nH]n(-c2ccccc2)c(=O)c1C=Nc1ccc(Cl)cc1, NCCOB(c1ccccc1)c1ccccc1, Cc1cc(Nc2ccc(Cl)cc2)nc(N)n1, CC(=O)Oc1cc(C(C)C)c(OCCN(C)C)cc1C, COc1ccc(C(=O)Nc2cccc3c2C(=O)NC3=O)cc1S(=O)(=O)N1CCOCC1, Fc1cccc(C2NC(=S)NC3=C2N2CCC3CC2)c1 (stereo not given), O=C(Nc1ccccc1)N1CCC2(CC1)CCN(S(=O)(=O)c1ccccc1)CC2, CCN(CC)CCOC(=O)C(c1ccccc1)c1ccccc1, O=C(O)c1cccnc1SCC(=O)N1CCCCCC1, CCOC(=O)c1cc(C(=O)OCC)cc(-n2cc(O)c(C(=O)OCC)n2)c1, Cc1cc(C)cc(Oc2coc3cc(OC(=O)c4cccs4)ccc3c2=O)c1

AC50, active:
COc1ccc(NC2=NCC(=O)N2Cc2cccs2)cc1 14.1 µM, N#Cc1nc(COc2ccccc2Cl)oc1NCc1ccco1 1.78 µM, Cc1ccc(C(=O)CN(C(=O)c2ccc(Cl)cc2)N2C(=O)c3ccccc3C2=O)cc1 3.16 µM, COC(=O)CC[C@@H](C)[C@H]1CC[C@H]2[C@H]3CC[C@H]4C[C@@H]5CC[C@@]4(C)C3(O5)[C@@H](Br)[C@@H](Br)[C@@]12C 2.51 µM, COCCNC(=O)c1onc(CSc2ccc(Cl)cc2)c1C(=O)O 5.01 µM, CCOC(=O)c1c(-c2ccccc2)nc2c(C)cccn12 11.2 µM, Cc1ccccc1C(=O)N1CCN(c2ccc([N+](=O)[O-])c(N3CCOCC3)c2)CC1 5.01 µM, CCCCCCCCSc1nnc(CSc2nc3nc(C)cc(C)n3n2)o1 17.8 µM, O=C(Nc1ccc(Br)cc1)c1ccc(CSC2=NCCS2)cc1 7.08 µM, O=C(OCc1nc2ccccc2s1)c1ccc(Br)s1 4.47 µM, CC1(C)CC(=O)c2c(Cc3ccccc3)n[nH]c2C1 14.1 µM, O=C(Cc1ccc(Cl)cc1)Nc1cccc(-c2nnc(-c3ccco3)o2)c1 0.178 µM, Cc1c2cnccc2c(C)c2c1c1ccccc1n2CCOC(=O)c1ccccc1 3.16 µM, O=c1[nH]c2cc(Cl)ccc2c(O)c1-c1ccc(Oc2ccccc2)cc1 12.6 µM, CC1=C/C(=N/O)C([C@H]2C=C(C)CC(C)(C)[C@@H]2O)C(C)(C)C1 (stereo not given in full) 2.51 µM, CCCC[C@]1(C2CCCC2)Cc2cc(OCC(=O)O)c(Cl)c(Cl)c2C1=O 2.51 µM, Cc1cccc2sc(NC(=O)C3c4ccccc4Oc4ccccc43)nc12 1.26 µM, Cc1cc(C(=O)N[C@H](c2ccccc2)[C@@]2(C)C[C@@H]2[C@@H](C)C(=O)Nc2ccc3ccccc3c2)n(C)n1 7.94 µM

activity, negative = inhibition, inactive:
C[N+](C)(C)c1ccc([C@H](N)C(=O)O)cc1 -14.1% [at 11.4 µM], O=C(O)COc1c(Cl)cc(Cl)c2cccnc12 15.5% [at 11.4 µM], NCC(=O)Nc1ccc(Cl)cc1C(=O)c1ccc[nH]1 -20.4% [at 11.4 µM], C[N+](C)(C)/N=C\c1ccc(O)c(O)c1 -5.12% [at 11.4 µM], Nc1nc(-c2cc(-c3cccc4ccccc34)nc(N)n2)cc(-c2cccc3ccccc23)n1 10.6% [at 11.4 µM], Cc1cccc(CNc2cc(-c3ccccc3Cl)ncn2)c1 4.64% [at 2.29 µM], CC(C)(C)N1C(=O)[C@H]2[C@@H]3[C@H](O)[C@H](O)CC(=O)[C@H]3CC[C@H]2C1=O 6.8% [at 11.4 µM] and 2.7% [at 11.4 µM], COc1ccc(NC(=S)Nc2ccccc2)cc1 -15.3% [at 11.4 µM], Nc1ccccc1N=Nc1c(S(=O)(=O)O)cc2cc(S(=O)(=O)O)cc(O)c2c1O -15.1% [at 11.4 µM], CN(C)C(=O)c1ccc(-c2nccc(N(C)Cc3ccco3)n2)cc1 0.769% [at 2.29 µM], N#Cc1cccc(-c2nc(NCCN3CCOCC3)c3ccccc3n2)c1 5.64% [at 2.29 µM], CN=C(NC#N)NCCSC[C@H]1N=CN=C1C -19.2% [at 25.6 µM], COc1ccc2[nH]cc(CCNc3ccnc(-c4ccc(C(=O)N(C)C)cc4)n3)c2c1 -14% [at 2.29 µM]
